# Measured values taken from the supplement of paper PMC4022240.
# ± gives the standard deviation.
# T1: HaloTag-ATRX ADD domain (163-292)
# T1 chain: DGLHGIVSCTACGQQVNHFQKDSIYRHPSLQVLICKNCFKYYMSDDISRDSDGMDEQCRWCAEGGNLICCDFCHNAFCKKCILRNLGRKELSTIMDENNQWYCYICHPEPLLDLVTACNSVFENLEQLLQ
# B1: H3 11-23 T G G Kme3 A P R Kme3 Q L A T K (peptide)
# chain: TGGKAPRKQLATK
# B2: H3 11-23 T G G Kme3 A P R Kac Q L A T K (peptide)
# chain: TGGKAPRKQLATK
# B3: H3 11-23 T G G K A P R Kme2 Q L A T K (peptide)
# chain: TGGKAPRKQLATK
# B4: H3 11-23 T G G K A P R Kme Q L A T K (peptide)
# chain: TGGKAPRKQLATK
# B5: H3 11-23 T G G Kme2 A P Rme2s K Q L A T K (peptide)
# chain: TGGKAPRKQLATK
# B6: H3 11-23 T G G K A P Rcit Kac Q L A T K (peptide)
# chain: TGGKAPRKQLATK
# B7: H3 11-23 T G G Kme3 A P Rcit K Q L A T K (peptide)
# chain: TGGKAPRKQLATK
# B8: H3 11-23 T G G Kme3 A P Rme2s K Q L A T K (peptide)
# chain: TGGKAPRKQLATK
# B9: H3 11-23 T G G Kme3 A P R Kme Q L A T K (peptide)
# chain: TGGKAPRKQLATK
# B10: H3 11-23 T G G Kme2 A P R Kme2 Q L A T K (peptide)
# chain: TGGKAPRKQLATK
# Legend:
# Assay in all cases: peptide microarray binding signal (635 nm), min-max normalized on array (fraction of array maximum); higher = stronger binding
# Conditions in all cases: peptide region: H3 11-23
# [1] = molecular target: T1, HaloTag-ATRX ADD domain (163-292)
# In short: (§1)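 For each library, binding signal was taken as the triplicate-spot mean intensity and then min-max scaled. Spots of histone 13-mer peptide–cellulose conjugates on nitrocellulose, printed in triplicate with a Cy3 tracer, were probed for 1 h at 4°C with either biotin-labelled HaloTag reader fusions (10 nM to 1 μM) and streptavidin-Alexa Fluor 647 or rabbit histone antibodies (1:10,000 to 1:2,000) and anti-rabbit Alexa 647. Readout at 635 nm came from an Axon GenePix 4000B.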
# [2] = molecular target: HaloTag-ING2 PHD (mouse Ing2 200-280)
# In short: as §1
# [3] = molecular target: anti-H3K4me3 antibody ab8580
# In short: as §1
# [4] = molecular target: anti-H3K9me3 antibody ab8898
# In short: as §1
# [5] = peptide modifications: H3K14me3 H3K18me3, binder concentration: 1:2,000 dilution
# [6] = peptide modifications: H3K14me3 H3K18me3, binder concentration: 1:10,000 dilution
# [7] = peptide modifications: H3K14me3 H3K18ac, binder concentration: 1:2,000 dilution
# [8] = peptide modifications: H3K14me3 H3K18ac, binder concentration: 1:10,000 dilution
# [9] = peptide modifications: H3K18me2, binder concentration: 1:2,000 dilution
# [10] = peptide modifications: H3K18me2, binder concentration: 1:10,000 dilution
# [11] = peptide modifications: H3K18me1, binder concentration: 1:2,000 dilution
# [12] = peptide modifications: H3K18me1, binder concentration: 1:10,000 dilution
# [13] = peptide modifications: H3K14me2 H3R17me2s, binder concentration: 1:2,000 dilution
# [14] = peptide modifications: H3K14me2 H3R17me2s, binder concentration: 1:10,000 dilution
# [15] = peptide modifications: H3R17cit H3K18ac, binder concentration: 1:2,000 dilution
# [16] = peptide modifications: H3R17cit H3K18ac, binder concentration: 1:10,000 dilution
# [17] = peptide modifications: H3K14me3 H3R17cit, binder concentration: 1:2,000 dilution
# [18] = peptide modifications: H3K14me3 H3R17cit, binder concentration: 1:10,000 dilution
# [19] = peptide modifications: H3K14me3 H3R17me2s, binder concentration: 1:2,000 dilution
# [20] = peptide modifications: H3K14me3 H3R17me2s, binder concentration: 1:10,000 dilution
# [21] = peptide modifications: H3K14me3 H3K18me1, binder concentration: 1:2,000 dilution
# [22] = peptide modifications: H3K14me3 H3K18me1, binder concentration: 1:10,000 dilution
# [23] = peptide modifications: H3K14me2 H3K18me2, binder concentration: 1:2,000 dilution
# [24] = peptide modifications: H3K14me2 H3K18me2, binder concentration: 1:10,000 dilution
binder,measurement,setting,value
B1,peptide microarray binding signal,"[1]; peptide modifications: H3K14me3 H3K18me3, binder concentration: 50 nM",0.00652 ± 5.7e-05
same,peptide microarray binding signal,"[1]; peptide modifications: H3K14me3 H3K18me3, binder concentration: 500 nM",0.00876 ± 0.00042
same,peptide microarray binding signal,"[2]; peptide modifications: H3K14me3 H3K18me3, binder concentration: 10 nM",0.00865 ± 0.0015
same,peptide microarray binding signal,"[2]; peptide modifications: H3K14me3 H3K18me3, binder concentration: 100 nM",0.0149 ± 0.0019
same,peptide microarray binding signal,[3]; [5],0.45 ± 0.069
same,peptide microarray binding signal,[3]; [6],0.408 ± 0.048
same,peptide microarray binding signal,[4]; [5],0.18 ± 0.013
same,peptide microarray binding signal,[4]; [6],0.0505 ± 0.0048
B2,peptide microarray binding signal,"[1]; peptide modifications: H3K14me3 H3K18ac, binder concentration: 50 nM",0.00646 ± 0.00042
same,peptide microarray binding signal,"[1]; peptide modifications: H3K14me3 H3K18ac, binder concentration: 500 nM",0.0102 ± 0.00058
same,peptide microarray binding signal,"[2]; peptide modifications: H3K14me3 H3K18ac, binder concentration: 10 nM",0.0146 ± 0.00098
same,peptide microarray binding signal,"[2]; peptide modifications: H3K14me3 H3K18ac, binder concentration: 100 nM",0.032 ± 0.004
same,peptide microarray binding signal,[3]; [7],0.06 ± 0.018
same,peptide microarray binding signal,[3]; [8],0.0259 ± 0.0059
same,peptide microarray binding signal,[4]; [7],0.0686 ± 0.018
same,peptide microarray binding signal,[4]; [8],0.0246 ± 0.0023
B3,peptide microarray binding signal,"[1]; peptide modifications: H3K18me2, binder concentration: 50 nM",0.00558 ± 0.00014
same,peptide microarray binding signal,"[1]; peptide modifications: H3K18me2, binder concentration: 500 nM",0.0142 ± 0.0013
same,peptide microarray binding signal,"[2]; peptide modifications: H3K18me2, binder concentration: 10 nM",0.004595 ± 2.3e-05
same,peptide microarray binding signal,"[2]; peptide modifications: H3K18me2, binder concentration: 100 nM",0.0225 ± 0.0074
same,peptide microarray binding signal,[3]; [9],0.00421 ± 0.00019
same,peptide microarray binding signal,[3]; [10],0.001541 ± 1.5e-05
same,peptide microarray binding signal,[4]; [9],0.00397 ± 0.00076
same,peptide microarray binding signal,[4]; [10],0.00231 ± 4.2e-05
B4,peptide microarray binding signal,"[1]; peptide modifications: H3K18me1, binder concentration: 50 nM",0.00433 ± 0.00015
same,peptide microarray binding signal,"[1]; peptide modifications: H3K18me1, binder concentration: 500 nM",0.0187 ± 0.00044
same,peptide microarray binding signal,"[2]; peptide modifications: H3K18me1, binder concentration: 10 nM",0.00979 ± 0.0017
same,peptide microarray binding signal,"[2]; peptide modifications: H3K18me1, binder concentration: 100 nM",0.0252 ± 0.0035
same,peptide microarray binding signal,[3]; [11],0.00217 ± 0.00021
same,peptide microarray binding signal,[3]; [12],0.00108 ± 1.9e-05
same,peptide microarray binding signal,[4]; [11],0.00293 ± 8.2e-05
same,peptide microarray binding signal,[4]; [12],0.00173 ± 6e-05
B5,peptide microarray binding signal,"[1]; peptide modifications: H3K14me2 H3R17me2s, binder concentration: 50 nM",0.00489 ± 0.00015
same,peptide microarray binding signal,"[1]; peptide modifications: H3K14me2 H3R17me2s, binder concentration: 500 nM",0.0177 ± 0.0016
same,peptide microarray binding signal,"[2]; peptide modifications: H3K14me2 H3R17me2s, binder concentration: 10 nM",0.0129 ± 0.0031
same,peptide microarray binding signal,"[2]; peptide modifications: H3K14me2 H3R17me2s, binder concentration: 100 nM",0.00964 ± 0.0051
same,peptide microarray binding signal,[3]; [13],0.00034 ± 1e-05
same,peptide microarray binding signal,[3]; [14],0.0123 ± 0.0055
same,peptide microarray binding signal,[4]; [13],0.00669 ± 0.0021
same,peptide microarray binding signal,[4]; [14],0.00726 ± 0.0002
B6,peptide microarray binding signal,"[1]; peptide modifications: H3R17cit H3K18ac, binder concentration: 50 nM",0.00473 ± 9.3e-05
same,peptide microarray binding signal,"[1]; peptide modifications: H3R17cit H3K18ac, binder concentration: 500 nM",0.0124 ± 0.00036
same,peptide microarray binding signal,"[2]; peptide modifications: H3R17cit H3K18ac, binder concentration: 10 nM",0.00364
same,peptide microarray binding signal,"[2]; peptide modifications: H3R17cit H3K18ac, binder concentration: 100 nM",0.0114 ± 0.0017
same,peptide microarray binding signal,[3]; [15],0.003 ± 0.00042
same,peptide microarray binding signal,[3]; [16],0.0028 ± 0.00011
same,peptide microarray binding signal,[4]; [15],0.000634 ± 2.6e-05
same,peptide microarray binding signal,[4]; [16],0.000865 ± 2.4e-05
B7,peptide microarray binding signal,"[1]; peptide modifications: H3K14me3 H3R17cit, binder concentration: 50 nM",0.00273 ± 3.1e-05
same,peptide microarray binding signal,"[1]; peptide modifications: H3K14me3 H3R17cit, binder concentration: 500 nM",0.003095 ± 2.4e-05
same,peptide microarray binding signal,"[2]; peptide modifications: H3K14me3 H3R17cit, binder concentration: 10 nM",0.00603 ± 0.00019
same,peptide microarray binding signal,"[2]; peptide modifications: H3K14me3 H3R17cit, binder concentration: 100 nM",0.00709 ± 0.00015
same,peptide microarray binding signal,[3]; [17],0.00325 ± 7.6e-05
same,peptide microarray binding signal,[3]; [18],0.00257 ± 6e-05
same,peptide microarray binding signal,[4]; [17],0.00877 ± 0.0011
same,peptide microarray binding signal,[4]; [18],0.00519 ± 0.00016
B8,peptide microarray binding signal,"[1]; peptide modifications: H3K14me3 H3R17me2s, binder concentration: 50 nM",0.0074 ± 0.0004
same,peptide microarray binding signal,"[1]; peptide modifications: H3K14me3 H3R17me2s, binder concentration: 500 nM",0.0114 ± 0.00062
same,peptide microarray binding signal,"[2]; peptide modifications: H3K14me3 H3R17me2s, binder concentration: 10 nM",0.0227 ± 0.00044
same,peptide microarray binding signal,"[2]; peptide modifications: H3K14me3 H3R17me2s, binder concentration: 100 nM",0.0342 ± 0.0024
same,peptide microarray binding signal,[3]; [19],0.0208 ± 0.0037
same,peptide microarray binding signal,[3]; [20],0.0151 ± 0.00082
same,peptide microarray binding signal,[4]; [19],0.021 ± 0.0014
same,peptide microarray binding signal,[4]; [20],0.0116 ± 0.00028
B9,peptide microarray binding signal,"[1]; peptide modifications: H3K14me3 H3K18me1, binder concentration: 50 nM",0.00624 ± 0.00027
same,peptide microarray binding signal,"[1]; peptide modifications: H3K14me3 H3K18me1, binder concentration: 500 nM",0.0127 ± 0.00063
same,peptide microarray binding signal,"[2]; peptide modifications: H3K14me3 H3K18me1, binder concentration: 10 nM",0.0189 ± 0.00082
same,peptide microarray binding signal,"[2]; peptide modifications: H3K14me3 H3K18me1, binder concentration: 100 nM",0.0235 ± 0.0053
same,peptide microarray binding signal,[3]; [21],0.0496 ± 0.0091
same,peptide microarray binding signal,[3]; [22],0.0252 ± 0.0028
same,peptide microarray binding signal,[4]; [21],0.0621 ± 0.0077
same,peptide microarray binding signal,[4]; [22],0.0203 ± 0.0028
B10,peptide microarray binding signal,"[1]; peptide modifications: H3K14me2 H3K18me2, binder concentration: 50 nM",0.00868 ± 0.00041
same,peptide microarray binding signal,"[1]; peptide modifications: H3K14me2 H3K18me2, binder concentration: 500 nM",0.0137 ± 0.0018
same,peptide microarray binding signal,"[2]; peptide modifications: H3K14me2 H3K18me2, binder concentration: 10 nM",0.00555 ± 0.00016
same,peptide microarray binding signal,"[2]; peptide modifications: H3K14me2 H3K18me2, binder concentration: 100 nM",0.0111 ± 0.00051
same,peptide microarray binding signal,[3]; [23],0.0136 ± 0.0033
same,peptide microarray binding signal,[3]; [24],0.0097 ± 0.0018
same,peptide microarray binding signal,[4]; [23],0.00616 ± 0.00078
same,peptide microarray binding signal,[4]; [24],0.00536 ± 0.00032
